Results on ten compounds are retold here after PubChem BioAssay (Tox21).

Assay [1] can be described thus: Human pregnane X receptor (PXR) small molecule agonists, qHTS cell viability counter screen (AID 1346977). Also: nearly all actives have a fitted effect of over 50% in size. Also: potency is read from the fitted curve at half-maximal effect. The method, boiled down: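 PXR-Luc HepG2 cells (2,000/well, 5% charcoal-stripped FBS) preincubated 5 hr, then exposed to compounds 24 hr at 37 C. Viability read in the same wells by CellTiter-Fluor fluorescence, reagent added at 23 hr, 1 hr incubation.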
The nature of assay [2]: Caspase-3/7 induction in HepG2 cells by small molecules, qHTS assay (AID 1346978). Also: nearly all actives have a fitted effect of over 15% in size. The method, boiled down:
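Wild-type HepG2 cells, 2,000/well, settled 5 hr at 37 C and 5% CO2, then compound-treated for 17 hr; caspase-3/7 activity read by luminescent Caspase-Glo 3/7 after 30 min at room temperature.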
In general terms: Quantitative high-throughput screening tests each substance at several concentrations.

Assay [3] can be described thus: Caspase-3/7 induction in CHO-K1 cells by small molecules, qHTS cell viability counter screen (AID 1346979). Also: nearly all actives have a fitted effect of over 35% in size. The method, boiled down: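 Wild-type CHO-K1 cells (1,500/well) treated with compound after 5 h plating; after 16 h at 37C, viability read as CellTiter-Fluor fluorescence following 1 h reagent incubation, in the same wells as the caspase read.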
Assay [4] in a line: Caspase-3/7 induction in CHO-K1 cells by small molecules, qHTS assay (AID 1346980). Also: nearly all actives have a fitted effect of over 15% in size. The method in brief:
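Wild-type CHO-K1 cells exposed to compounds for 17hr at 37 C, 5% CO2. Caspase-3/7 activity then measured by Caspase-Glo 3/7 luminescence after 30min at room temperature.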

Assay [5] is described as follows: Caspase-3/7 induction in HepG2 cells by small molecules, qHTS cell viability counter screen (AID 1346981). Also: series mostly up to about 92 µM; nearly all actives have a fitted effect of over 30% in size. The method in brief: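 Treatment of HepG2 cells with DMSO-delivered compounds ran 16 hr at 37 C following a 5-hr pre-incubation of 2,000 cells/well. CellTiter-Fluor fluorescence, read after 1 hr, served as the viability measure in a qHTS format.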
Assay [6] addresses Nuclear receptor subfamily 1 group I member 2 (Homo sapiens) (UniProt O75469). Put plainly: Human pregnane X receptor (PXR) small molecule agonists, qHTS assay (AID 1346982). Also: nearly all actives have a fitted effect of over 35% in size. Also: potency is read from the fitted curve at half-maximal effect. The method, boiled down: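 Stable HepG2 line reporting PXR-mediated CYP3A4 expression via luciferase. Treatment: 24 hr with compounds in DMSO at 37 C. Detection: ONE-Glo luminescence.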
For assay [7], the target named is Nuclear receptor subfamily 1 group I member 2 (Rattus norvegicus) (UniProt Q9R1A7). The assay can be described thus: Rat pregnane X receptor (rPXR) activation by small molecules, qHTS assay (AID 1346983). Also: potency is read from the fitted curve at half-maximal effect; nearly all actives have a fitted effect of over 20% in size. Conditions: rPXR luciferase reporter cells, One-Glo luminescence, 24 h; max activation: active compounds read high. The method, boiled down:
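Cell-based rPXR activation assay: rPXR cells, 2,000 per well, rested 5hr at 37 C, then exposed to compounds in DMSO for 24 hr at 37 C. Luciferase activity read by One-Glo luminescence after 30 min at room temperature.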

The target in assay [8] is Nuclear receptor subfamily 1 group I member 2 (Homo sapiens) (UniProt O75469). The assay can be described thus: CYP3A4 induction through human pregnane X receptor (PXR) by small molecules, qHTS assay (AID 1346984). Also: nearly all actives have a fitted effect of over 40% in size. The method, boiled down: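 After 24 h at 37C with compound, DPX-2 cells (HepG2, co-transfected PXR response element and CYP3A4 promoter-luciferase) got 3uM final P450-Glo Luciferin-IPA for 3 h; One-Glo luminescence followed.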

The target is the same in assay [9]. The assay can be described thus: Human pregnane X receptor (PXR) activation by small molecules, qHTS assay (AID 1346985). Also: nearly all actives have a fitted effect of over 40% in size. The method, boiled down:
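DPX-2 cells (HepG2 co-transfected with a PXR response element and a CYP3A4-promoter luciferase construct) were seeded at 2,000 per well, rested 5 hr at 37C, then exposed to DMSO-dissolved compounds for 24 hr. Activation was read as luciferase luminescence.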

The target in assay [10] is Cytochrome P450 2C19 (Homo sapiens) (UniProt P33261). The assay can be described thus: Cytochrome P450 Family 2 Subfamily C Member 19 (CYP2C19) small molecule antagonists: luciferase reporter qHTS assay (AID 1671197). Also: nearly all actives have a fitted effect of over 65% in size. Also: potency is read from the fitted curve at half-maximal effect. The method, boiled down: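 Inhibition of CYP2C19 was scored from loss of luminescence in a P450-Glo proluciferin substrate assay, NADPH-started and run 1 h at 37C, with ketoconazole as positive control.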
(Reporter assays use an easily measured gene product as a stand-in for the process of interest.)

The target in assay [11] is Cytochrome P450 1A2 (Homo sapiens) (UniProt P05177). Put plainly: Cytochrome P450 Family 1 Subfamily A Member 2 (CYP1A2) small molecule antagonists: luciferase reporter qHTS assay (AID 1671199). Also: nearly all actives have a fitted effect of over 50% in size. Also: potency is read from the fitted curve at half-maximal effect. The method in brief: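 Read-out is luminescence from luciferin detection reagent (20 min) proportional to CYP1A2 activity; compounds in DMSO preincubated 10 min with enzyme and proluciferin substrate, then NADPH regeneration solution, 1 h, room temperature.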

Assay [12] has as its target Cytochrome P450 3A4 (Homo sapiens) (UniProt P08684). Put plainly: Cytochrome P450 Family 3 Subfamily A Member 4 (CYP3A4) small molecule antagonists: luciferase reporter qHTS assay (AID 1671201). Also: nearly all actives have a fitted effect of over 50% in size. Also: potency is read from the fitted curve at half-maximal effect. The method, boiled down: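 P450-Glo CYP3A4 luminescent assay: compounds preincubated 10 min at room temperature with enzyme and proluciferin substrate, NADPH regeneration added, 1 h room-temperature reaction, stopped with luciferin detection reagent; luminescence read after 20 min. Ketoconazole positive control.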

Assay [13] deals with Cytochrome P450 2D6 (Homo sapiens) (UniProt P10635). The assay can be described thus: Cytochrome P450 Family 2 Subfamily D Member 6 (CYP2D6) small molecule antagonists: luciferase reporter qHTS assay (AID 1671196). Also: nearly all actives have a fitted effect of over 50% in size. Also: potency is read from the fitted curve at half-maximal effect. The method in brief:
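Chemicals tested for interference with CYP2D6 activity; proluciferin substrate, NADPH regeneration, 1 h at room temperature, luminescent detection.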

Assay [14] addresses Cytochrome P450 2C9 (Homo sapiens) (UniProt P11712). The assay can be described thus: Cytochrome P450 Family 2 Subfamily C Member 9 (CYP2C9) small molecule antagonists: luciferase reporter qHTS assay (AID 1671198). Also: nearly all actives have a fitted effect of over 50% in size. Also: potency is read from the fitted curve at half-maximal effect. The method in brief: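 P450-Glo proluciferin substrate with CYP2C9 enzyme; 10 min RT preincubation, then NADPH regeneration 1 h at 37C; luciferin detection reagent 20 min RT, luminescence in relative luminescence units.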

Assay [15] deals with Voltage-gated inwardly rectifying potassium channel KCNH2 (Homo sapiens) (UniProt Q12809). The assay can be described thus: Human Ether-a-go-go-Related Gene (hERG) channel small molecule antagonists: fluorescence cell-based qHTS assay (AID 1671200). Also: nearly all actives have a fitted effect of over 50% in size. Also: potency is read from the fitted curve at half-maximal effect. The method, boiled down: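 hERG-U2OS cells plated overnight at 37 C, loaded with FluxOR II dye 1 h at RT in dark; after 10 min, thallium stimulus added. Fluorescence (480/540 nm) read kinetically for 2 min at 1 s intervals.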
On the technique in general: Block of hERG is tested as a sign of cardiac risk.

A number with no mark means an inactive call. Inconclusive results are not listed. Activity calls are given as the source filed them. Calls follow the shape of the dose curve; as a rule, active = well fitted curve in the direction sought with a large enough effect in the repeat runs; inconclusive = weak or mixed curves; inactive = no such curve, though single readings can be large; an effect the other way counts as inactive or inconclusive.

Chain of Nuclear receptor subfamily 1 group I member 2 (Homo sapiens) (O75469 whole entry, looked up): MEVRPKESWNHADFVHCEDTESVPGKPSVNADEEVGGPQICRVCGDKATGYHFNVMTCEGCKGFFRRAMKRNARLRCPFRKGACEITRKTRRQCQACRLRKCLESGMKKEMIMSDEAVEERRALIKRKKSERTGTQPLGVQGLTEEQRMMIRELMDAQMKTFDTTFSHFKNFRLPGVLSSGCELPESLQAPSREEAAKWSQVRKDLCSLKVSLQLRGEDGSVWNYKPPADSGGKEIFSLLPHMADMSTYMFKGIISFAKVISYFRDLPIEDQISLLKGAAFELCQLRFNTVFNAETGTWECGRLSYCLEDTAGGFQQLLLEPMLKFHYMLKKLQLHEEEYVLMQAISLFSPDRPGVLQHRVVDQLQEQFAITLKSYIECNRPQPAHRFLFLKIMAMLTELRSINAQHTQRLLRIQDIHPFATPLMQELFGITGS
Chain of Cytochrome P450 2C9 (Homo sapiens) (P11712 whole entry, looked up): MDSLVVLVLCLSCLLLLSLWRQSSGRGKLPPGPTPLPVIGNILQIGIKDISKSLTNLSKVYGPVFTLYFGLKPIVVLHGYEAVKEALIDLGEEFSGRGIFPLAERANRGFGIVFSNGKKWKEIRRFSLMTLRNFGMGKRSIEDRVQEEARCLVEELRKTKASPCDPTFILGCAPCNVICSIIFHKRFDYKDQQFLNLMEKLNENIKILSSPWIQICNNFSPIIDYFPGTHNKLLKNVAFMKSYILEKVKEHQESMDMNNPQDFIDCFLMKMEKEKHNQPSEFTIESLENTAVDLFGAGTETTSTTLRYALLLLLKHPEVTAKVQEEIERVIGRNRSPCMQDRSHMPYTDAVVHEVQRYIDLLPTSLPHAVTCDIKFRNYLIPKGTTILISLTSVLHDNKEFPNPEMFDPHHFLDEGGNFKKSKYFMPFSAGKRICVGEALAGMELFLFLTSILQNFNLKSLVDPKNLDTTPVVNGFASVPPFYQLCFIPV
Chain of Cytochrome P450 2D6 (Homo sapiens) (P10635 whole entry, looked up): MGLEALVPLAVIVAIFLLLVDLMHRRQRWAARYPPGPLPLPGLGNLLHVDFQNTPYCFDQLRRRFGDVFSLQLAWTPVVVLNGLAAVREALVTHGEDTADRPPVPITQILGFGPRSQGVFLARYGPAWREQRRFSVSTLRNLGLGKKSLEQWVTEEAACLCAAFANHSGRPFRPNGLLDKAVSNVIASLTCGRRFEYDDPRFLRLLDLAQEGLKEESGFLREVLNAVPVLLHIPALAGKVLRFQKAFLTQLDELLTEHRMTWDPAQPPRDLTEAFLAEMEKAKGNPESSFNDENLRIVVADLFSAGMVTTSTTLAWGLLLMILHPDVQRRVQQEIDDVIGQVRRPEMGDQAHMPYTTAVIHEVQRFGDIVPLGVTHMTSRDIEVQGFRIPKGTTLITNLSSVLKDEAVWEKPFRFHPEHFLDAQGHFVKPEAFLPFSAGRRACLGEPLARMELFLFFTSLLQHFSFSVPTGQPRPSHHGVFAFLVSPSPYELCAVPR
Chain of Cytochrome P450 3A4 (Homo sapiens) (P08684 whole entry, looked up): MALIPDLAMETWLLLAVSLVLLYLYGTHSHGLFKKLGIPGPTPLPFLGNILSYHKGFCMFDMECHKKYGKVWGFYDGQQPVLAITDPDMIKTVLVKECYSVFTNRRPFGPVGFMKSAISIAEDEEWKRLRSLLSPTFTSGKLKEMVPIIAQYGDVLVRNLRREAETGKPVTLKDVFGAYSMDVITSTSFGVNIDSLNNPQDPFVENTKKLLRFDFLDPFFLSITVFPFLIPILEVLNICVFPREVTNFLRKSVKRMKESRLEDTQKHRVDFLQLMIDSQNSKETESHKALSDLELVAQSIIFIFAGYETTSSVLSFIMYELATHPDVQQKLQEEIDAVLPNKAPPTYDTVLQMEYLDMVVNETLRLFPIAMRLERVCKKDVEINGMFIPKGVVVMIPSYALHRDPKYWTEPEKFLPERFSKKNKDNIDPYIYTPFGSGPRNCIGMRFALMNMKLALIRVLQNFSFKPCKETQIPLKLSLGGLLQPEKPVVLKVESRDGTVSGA
Chain of Cytochrome P450 2C19 (Homo sapiens) (P33261 whole entry, looked up): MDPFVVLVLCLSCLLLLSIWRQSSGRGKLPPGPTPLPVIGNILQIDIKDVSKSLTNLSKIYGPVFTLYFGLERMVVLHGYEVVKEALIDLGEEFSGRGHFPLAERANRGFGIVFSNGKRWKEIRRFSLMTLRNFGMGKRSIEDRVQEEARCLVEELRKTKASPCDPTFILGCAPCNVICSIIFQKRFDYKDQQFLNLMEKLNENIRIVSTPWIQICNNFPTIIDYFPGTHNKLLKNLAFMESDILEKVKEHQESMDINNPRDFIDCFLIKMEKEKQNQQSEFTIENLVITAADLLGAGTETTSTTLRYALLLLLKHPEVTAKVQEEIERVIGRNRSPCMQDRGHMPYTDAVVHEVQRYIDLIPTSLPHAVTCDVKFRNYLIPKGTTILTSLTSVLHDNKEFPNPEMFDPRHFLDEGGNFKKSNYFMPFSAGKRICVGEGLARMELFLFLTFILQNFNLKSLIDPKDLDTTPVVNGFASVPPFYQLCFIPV
Chain of Cytochrome P450 1A2 (Homo sapiens) (P05177 whole entry, looked up): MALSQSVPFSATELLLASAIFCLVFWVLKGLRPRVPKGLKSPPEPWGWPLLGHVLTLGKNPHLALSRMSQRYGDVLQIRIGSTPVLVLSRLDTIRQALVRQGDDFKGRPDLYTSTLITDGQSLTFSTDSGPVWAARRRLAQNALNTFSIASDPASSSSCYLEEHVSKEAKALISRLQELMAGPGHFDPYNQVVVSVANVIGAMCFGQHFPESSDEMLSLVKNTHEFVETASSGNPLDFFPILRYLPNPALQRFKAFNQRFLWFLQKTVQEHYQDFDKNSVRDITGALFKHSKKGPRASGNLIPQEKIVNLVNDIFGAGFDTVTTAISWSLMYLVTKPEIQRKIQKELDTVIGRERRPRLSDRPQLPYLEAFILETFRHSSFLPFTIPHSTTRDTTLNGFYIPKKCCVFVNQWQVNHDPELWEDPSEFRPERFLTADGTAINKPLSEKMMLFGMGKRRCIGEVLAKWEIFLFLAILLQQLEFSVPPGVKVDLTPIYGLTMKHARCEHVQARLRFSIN
Chain of Voltage-gated inwardly rectifying potassium channel KCNH2 (Homo sapiens) (Q12809 whole entry, looked up): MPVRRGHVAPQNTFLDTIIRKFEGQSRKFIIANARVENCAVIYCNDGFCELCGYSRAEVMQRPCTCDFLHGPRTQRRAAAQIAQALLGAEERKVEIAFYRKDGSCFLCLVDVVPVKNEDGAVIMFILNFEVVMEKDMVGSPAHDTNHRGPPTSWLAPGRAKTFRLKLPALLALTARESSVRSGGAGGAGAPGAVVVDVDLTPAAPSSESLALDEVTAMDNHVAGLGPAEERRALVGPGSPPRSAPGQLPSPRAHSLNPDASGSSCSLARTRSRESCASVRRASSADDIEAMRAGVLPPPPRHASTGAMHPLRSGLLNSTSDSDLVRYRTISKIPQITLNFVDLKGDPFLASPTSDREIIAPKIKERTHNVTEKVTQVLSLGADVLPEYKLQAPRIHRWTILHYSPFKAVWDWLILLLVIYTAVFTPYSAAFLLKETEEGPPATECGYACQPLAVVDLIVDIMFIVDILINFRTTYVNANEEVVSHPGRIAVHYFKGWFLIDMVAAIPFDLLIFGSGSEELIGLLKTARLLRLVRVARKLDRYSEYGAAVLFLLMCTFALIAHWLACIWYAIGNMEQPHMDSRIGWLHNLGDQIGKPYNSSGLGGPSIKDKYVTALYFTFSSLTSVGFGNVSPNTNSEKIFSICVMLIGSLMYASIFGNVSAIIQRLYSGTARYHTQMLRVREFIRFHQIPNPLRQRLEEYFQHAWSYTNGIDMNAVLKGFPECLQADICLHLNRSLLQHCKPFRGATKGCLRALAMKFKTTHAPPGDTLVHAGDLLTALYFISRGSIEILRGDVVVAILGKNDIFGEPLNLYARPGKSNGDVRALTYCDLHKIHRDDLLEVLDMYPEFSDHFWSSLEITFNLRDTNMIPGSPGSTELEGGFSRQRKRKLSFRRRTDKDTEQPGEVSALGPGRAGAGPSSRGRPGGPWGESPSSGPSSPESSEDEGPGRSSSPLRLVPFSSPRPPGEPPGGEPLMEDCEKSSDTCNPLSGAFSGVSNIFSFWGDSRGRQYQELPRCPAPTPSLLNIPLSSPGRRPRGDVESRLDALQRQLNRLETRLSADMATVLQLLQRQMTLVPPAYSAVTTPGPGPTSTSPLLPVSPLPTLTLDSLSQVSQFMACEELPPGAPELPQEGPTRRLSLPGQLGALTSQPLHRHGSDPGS
Chain of Nuclear receptor subfamily 1 group I member 2 (Rattus norvegicus) (Q9R1A7 whole entry, looked up): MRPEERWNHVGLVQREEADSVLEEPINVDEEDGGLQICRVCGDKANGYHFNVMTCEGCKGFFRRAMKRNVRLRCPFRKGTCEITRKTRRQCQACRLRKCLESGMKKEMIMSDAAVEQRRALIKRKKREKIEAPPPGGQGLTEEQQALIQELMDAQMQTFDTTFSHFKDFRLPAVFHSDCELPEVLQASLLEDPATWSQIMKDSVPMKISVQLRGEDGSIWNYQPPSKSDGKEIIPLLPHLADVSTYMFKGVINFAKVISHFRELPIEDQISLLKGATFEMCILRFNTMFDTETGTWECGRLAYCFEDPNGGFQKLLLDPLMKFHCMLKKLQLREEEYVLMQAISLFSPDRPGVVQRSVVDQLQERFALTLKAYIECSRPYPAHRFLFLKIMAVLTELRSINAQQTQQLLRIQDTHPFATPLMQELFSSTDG

Turning to `CCCCC(=O)O[C@]1(C(=O)CO)CC[C@H]2[C@@H]3CCC4=CC(=O)CC[C@]4(C)[C@H]3[C@@H](O)C[C@@]21C`, the Potency entry in [1], in assay [2], in assay [3], in assay [5], in [8] and in assay [9] was “inactive” in each case. Moreover, the Potency result in assay [10] and in [11] was “inactive” in each case. The compound was classed as inactive in assay [4]. In addition, the Potency in assay [6] was 26.6 µM (active); in assay [7], 6.31 µM (active); in [12], 3.47 µM (active).

On to `c1cnc2c(n1)CCCC2`, for which the Potency entry in [1], in assay [2], in [3], in assay [5], in [6] and in assay [13] was “inactive” throughout. Besides, the Potency entry in [10], in [14], in assay [11], in [15] and in assay [12] was “inactive” each time. Further, in assay [4], the call was inactive.

As for `O=C(CCCN1CCN(c2ccc(F)cc2)CC1)NC1c2ccccc2CSc2ccccc21` (stereo unspecified), the Potency in [1] is 21.1 µM (active); in assay [13], 9.77 µM (active); in [10], 4.36 µM (active); in assay [14] it was 6.92 µM (active); in [15] it was 1.9 µM (active). The Potency entry in assay [2], in assay [3], in assay [5], in assay [6] and in assay [11] was “inactive” each time. For the same compound, in assay [4], the compound was called inactive.

As for `COC(=O)c1cc(S(N)(=O)=O)ccc1OC`, the Potency result in assay [1], in assay [2], in assay [3], in assay [5], in assay [6] and in assay [13] was “inactive” throughout. In addition, the Potency entry in [10], in assay [14] and in [11] was “inactive” each time. Also, the compound was called inactive in assay [4].

`C[C@@H]1C[C@H]2[C@@H]3CCC4=CC(=O)C=C[C@]4(C)[C@@]3(F)[C@@H](O)C[C@]2(C)[C@H]1C(=O)CO`: the Potency entry in [1], in [2], in [3], in assay [5], in assay [8] and in assay [9] was “inactive” each time. Besides, the Potency result in assay [13], in assay [11] and in assay [15] was “inactive” throughout. Further, the compound was called inactive in assay [4]. Besides, the Potency in assay [6] was 18.8 µM (active); in assay [7], 2.51 µM (active); in assay [10], 8.71 µM (active); in assay [14], 15.5 µM (active).

On to `C=C(C)C(=O)OCCOC(=O)CC(C)=O`, for which the Potency result in [1], in [2], in [3], in assay [5], in assay [6] and in [13] was “inactive” each time. The Potency entry in assay [10] and in assay [15] was “inactive” in each case. Besides, in assay [4], the outcome was inactive.

Regarding `Oc1cc(O)c(Cl)cc1Cl`, the Potency result in assay [1], in [2], in assay [3], in assay [5], in [6] and in assay [10] was “inactive” in each case. In addition, the Potency entry in [15] is “inactive”. The result in [4] was inactive. Besides, the results for the Potency in assay [14], in assay [11] and in assay [12] were 40.9 µM (active), 18.3 µM (active) and 36.5 µM (active), respectively.

`OC/C(Br)=C(\Br)CO`: the Potency result in assay [1], in assay [2], in assay [3], in assay [5], in [6] and in assay [14] was “inactive” throughout. In addition, the Potency result in assay [15] and in [12] was “inactive” in each case. The call in [4] was inactive. Also, the Potency was 35.3 µM (active) in assay [13] and 31.5 µM (active) in assay [10].

Consider `CO[Si](C)(OC)OC`, for which the Potency result in assay [1], in assay [2], in [3], in assay [5], in assay [6] and in assay [13] was “inactive” each time. In addition, the Potency entry in assay [10] and in assay [14] was “inactive” in each case. The call in assay [4] was inactive. In [12], the Potency was 4.91 µM (active).

Take `CCCCC(CC)C(=O)OCCOCCOCCOCCOC(=O)C(CC)CCCC` (stereo unspecified): the Potency entry in assay [1], in [2], in [3], in assay [5] and in [13] was “inactive” in each case. Further, in assay [4], the result was inactive. Also, the Potency was 48.6 µM (active) in assay [6]; 22.4 µM (active) in assay [10]; 12.6 µM (active) in [14]; 31.7 µM (active) in assay [11]; 12.6 µM (active) in assay [12].
